Results reported in PubChem BioAssay AID652105 (National Center for Advancing Translational Sciences (NCATS), 2013).
About 4,100 (1.2%) of roughly 330,000 compounds were called active. Not shown: some 2% with an inconclusive outcome. This excerpt belongs to a sample that is enriched for actives. Unmarked numbers belong to inactive results. Rule for the calls: active = max response of -50% or lower; inconclusive = between -30% and -50%; inactive = -30% or higher.

The compounds below were run against Phosphatidylinositol 5-phosphate 4-kinase type-2 alpha (Homo sapiens) (UniProt P48426) (assay: qHTS for Inhibitors of phosphatidylinositol 5-phosphate 4-kinase (PI5P4K)). Details: PI5P4Kalpha enzyme, ADP-Glo luminescence, 60 min; active compounds read low.
Method in brief: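 Enzyme plus substrate dispensed, test compounds pinned in, then ATP (5 microM final) added. After 60 min at RT, ADP-Glo reagent 1 for 45 min and reagent 2 for 30 min preceded luminescence imaging.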
% is set by controls: 0 for no effect and ±100 for the full control effect.
Note: value at the top dose of about 77 µM.

Phosphatidylinositol 5-phosphate 4-kinase type-2 alpha (Homo sapiens), sequence (P48426 whole entry, looked up): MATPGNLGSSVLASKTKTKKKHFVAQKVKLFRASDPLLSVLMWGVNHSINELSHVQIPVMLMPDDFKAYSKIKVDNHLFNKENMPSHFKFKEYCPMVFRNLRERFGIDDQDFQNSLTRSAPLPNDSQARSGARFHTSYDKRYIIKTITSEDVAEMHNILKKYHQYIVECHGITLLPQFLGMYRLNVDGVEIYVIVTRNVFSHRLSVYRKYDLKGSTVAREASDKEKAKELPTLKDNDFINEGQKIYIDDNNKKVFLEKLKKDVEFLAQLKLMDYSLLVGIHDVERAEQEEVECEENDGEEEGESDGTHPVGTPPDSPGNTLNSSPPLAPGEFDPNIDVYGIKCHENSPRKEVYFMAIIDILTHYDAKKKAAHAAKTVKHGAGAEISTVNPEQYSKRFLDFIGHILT

| Compound | max response |
| --- | --- |
| Cc1ccc(Cc2c(-c3ccco3)nc3ccc(Cl)cn23)cc1 | -53.8% (active) |
| O=c1cc(CN2CCN(S(=O)(=O)/C=C/c3ccccc3)CC2)c2ccc(O)cc2o1 | -55% (active) |
| COc1ccc(C2CC(c3ccc([N+](=O)[O-])cc3)=NN2C(C)=O)cc1 (centres undefined) | 0.372% |
| Cc1c(C(=O)N/N=C/c2ccccc2)[nH]c2c([N+](=O)[O-])cccc12 | -0.171% |
| CCC(C(=O)Nc1c(C)cccc1C)n1c(-c2cc(C)cs2)nc2ccccc21 (centres undefined) | 0.0253% |
| CC1(C)OC(=O)C2=C(C[C@@H](C3CC3)O[C@H]2c2ccc(Cl)cc2)O1 | 8.12% |
| CC(=O)N(C1=C(Cl)C(=O)c2ccccc2C1=O)c1ccc(C(=O)O)cc1 | -81.9% (active) |
| O=C(CCCCCN1C(=O)c2cccc3cccc(c23)C1=O)NCc1ccco1 | 0.75% |
| S=c1[nH]nc(COc2ccccc2)n1-c1ccccc1 | 2.36% |
| COC(=O)[C@@]12C[C@@H](CC(=O)N3CCCCC3)C(=O)N(Cc3ccc4c(c3)OCO4)C1=CCC(C)(C)C2 | -2.52% |
| N=c1c2c3c(sc2ncn1N)CCCC3 | -4.92% |
| Cc1ccc(/C=C/C(=O)Nc2ccc([N+](=O)[O-])c(NC(=O)/C=C/c3ccc(C)o3)c2)o1 | -71.8% (active) |
| O=C(NCC(=O)N1CCCC(C(F)(F)F)C1)c1ccccc1F (centres undefined) | 3.2% |
| CCC(=O)N1Cc2cc(C(=O)NCc3cccc(F)c3)nc(-c3cccc(C4=CCCC4)c3)c2[C@H]1CCO | -0.668% |
| Nc1c(N(Cc2ccco2)C(=O)c2cccc(F)c2)c(=O)[nH]c(=O)n1Cc1ccccc1 | -14.9% |
| O=C1NC[C@H](CCCCN2CCN(CCc3ccccc3)C(=O)C2=O)N(CC2CCCCC2)C1=O | -2.74% |
| COC(=O)c1ccc2nc(-c3ccc(F)cc3)c(Cc3ccc(C)cc3)n2c1 | 0.932% |
| O=C(NCc1ccc(F)cc1)c1cc(C2CCCCN2C(=O)c2ccccn2)on1 (centres undefined) | -11.1% |
| CC(=O)N1C[C@@H](CO)[C@@H](N(C)C(=O)c2ccco2)C[C@H]1c1ccccc1 | -3.57% |
| Cc1cn([C@H]2C[C@H](O)[C@@H](/C=C/C(=O)NCCCc3ccccc3)O2)c(=O)[nH]c1=O | -0.963% |
| N#Cc1c2c(c(-c3ccccc3)[nH]c1=O)CCCC2 | -4.1% |

| Compound | max response |
| --- | --- |
| Cc1c(C(=O)NCc2ccc(C#N)cc2)sc(=O)n1Cc1ccc(C(=O)N(C)C)cc1 | -1.71% |
| Cc1cc(C(=O)N2CCCC2(C)C(=O)O)c(C)o1 (centres undefined) | -1.39% |
| CCCc1ccc(C(O)c2ncc(-c3cccc(OC)c3)[nH]2)cc1 (centres undefined) | 14% |
| COc1cccc(C(=O)Nc2nc3ccc(S(C)(=O)=O)cc3s2)c1 | -58.6% (active) |
| COc1cc(OC)c(C(=O)NNC(=O)c2ccc(NS(=O)(=O)c3cccs3)cc2)cc1OC | -9.62% |
| CCS(=O)(=O)C1=NSC2=NC(=O)/C(=C\c3cc(C)n(-c4cccc(OC)c4)c3C)C(=N)N21 | -20.4% |
| CCOC(=O)c1cc2c(=O)[nH]c(C(Cl)(Cl)Cl)nc2o1 | -59.5% (active) |
| N#Cc1c(N2CCCCC2)nc(N)c2c(N)nc(SCC(=O)O)cc12 | -86.9% (active) |
| CCOc1ccc(-n2c(O)c(/C=N/Nc3nc(C)cc(C)n3)c3ccccc3c2=O)cc1 | 3.69% |
| Cc1cc(O)c(C(=O)/C=C/c2c(F)c(F)c(F)c(F)c2F)c(=O)o1 | -77.8% (active) |
| CC1=C(C(=O)N(C(C)C)C(C)C)CC(CC(=O)NCCCCc2ccccc2)C(=O)N1CCC1=CCCCC1 (centres undefined) | -0.015% |
| COc1cccc2sc(N(CCCN(C)C)C(=O)C(c3ccccc3)c3ccccc3)nc12 | 12.8% |
| O=C(Cc1ccc([N+](=O)[O-])cc1)NCCS(=O)(=O)N1CCN(c2ccccc2)CC1 | -2.51% |
| O=C(CSc1nc2c(cnn2-c2ccc(F)cc2)c(=O)[nH]1)N1CCCCCC1 | -3.16% |
| CC(C)[C@H](NC(=O)c1ccccc1F)C(=O)Nc1cccc(S(=O)(=O)N2CCOCC2)c1 | 0.136% |
| CCOc1ccc2[nH]c(=S)sc2c1 | -59.6% (active) |
| CC1(C)OC(=O)C2=C(C[C@@H](C3CCCC3)O[C@@H]2c2ccc(Cl)cc2)O1 | 3.13% |
| Cc1ccc(CSc2nc(-c3ccccc3)c(C#N)c(=O)[nH]2)cc1 | -3.14% |
| CC(C)(C)S(=O)N1Cc2cc(C(=O)NCCCN3CCOCC3)nc(-c3cccc(-c4cc5ccccc5o4)c3)c2[C@H]1CCO (some centres undefined) | 0.439% |
| O=C(CNC(=O)c1ccc(Br)o1)Nc1ccccc1 | -2.2% |
| CCOC(=O)[C@]12CCCC=C1N(CCC1=CCCCC1)C(=O)[C@H](CC(=O)N1CCSCC1)C2 | -1.78% |

| Compound | max response |
| --- | --- |
| CN(C(=O)COC(=O)c1cc(-c2ccco2)nc2ccccc12)C1CCS(=O)(=O)C1 (centres undefined) | -66.2% (active) |
| CCCc1[nH]nc2c1C(c1ccc(OC)c(Cn3nc(C)c(Br)c3C)c1)C(C#N)=C(N)O2 (centres undefined) | -0.298% |
| COc1ccc(OC)c2sc(NC(=O)C3COc4ccccc4O3)nc12 (centres undefined) | 2.71% |
| Cc1ccc(NC(=O)Cn2sc3ccccc3c2=O)cc1 | -87% (active) |
| COc1ccc2[nH]cc(CCN3C(=O)c4ccc(C(=O)O)cc4C3=O)c2c1 | -70.3% (active) |
| O=C(NCc1ccccc1)C1c2ccccc2OCC(=O)N1CCCN1CCOCC1 (centres undefined) | 0.215% |
| Cc1cccc(C(=O)OCC(=O)Nc2sc3c(c2C#N)CCC3)c1 | -29.9% |
| C#CCOCCOCCOCCNc1nc(N2CCN(C(=O)CCCCCCCCCCNC(=O)[C@H]([C@@H](C)CC)n3cc(CCCCN=C(N)N)nn3)CC2)nc(N2CCN(C(=O)CCCCCCCCCCNC(=O)[C@H](CO)n3cc(CCCSC)nn3)CC2)n1 | -95.3% (active) |
| CCOC(=O)C1=CC[C@@H](c2ccccc2)N(S(=O)(=O)c2ccc(C)cc2)[C@H]1c1ccc(CC)cc1 | 6.84% |
| O=C1C=C(NS(=O)(=O)c2ccccc2)C(=O)c2ccccc21 | 1.96% |
| O=C(/C=C/c1ccc2c(c1)OCCO2)c1ccc(O)cc1 | -20.1% |
| CC1(C)OC(=O)C2=C(C[C@@H](C3CCCCC3)O[C@@H]2c2ccc(Cl)cc2)O1 | 10.9% |
| CCOC(=O)[C@]12CCCC=C1N(CCC1=CCCCC1)C(=O)[C@H](CC(=O)N1CCN(C(=O)c3ccco3)CC1)C2 | -6.59% |
| CCOc1ccc(CCNC(=O)COC(=O)c2ccc(C)c(S(=O)(=O)N3CCOCC3)c2)cc1OCC | -2.07% |
| O=C(CCc1ccccc1)Nc1nn[nH]n1 | -6.47% |
| COC(=O)[C@]12CCCCC=C1N(CCC1=CCCCC1)C(=O)[C@H](CC(=O)N1CCSCC1)C2 | 6.76% |
| Cc1ccc(S(=O)(=O)NCCSc2ccccc2)cc1[N+](=O)[O-] | -4.48% |
| CCOC(=O)[C@]12CCCC=C1N(Cc1ccc(Cl)cc1Cl)C(=O)[C@H](CC(=O)N1CCCCC1)C2 | 12% |
| Cc1ccc([C@H]2C[C@H](O)[C@@H](n3cc(COC(=O)c4ccccc4)nn3)CN2CC2CCCCC2)cc1 | 19.2% |
| O=C(N/N=C/c1cc(Br)c(O)c([N+](=O)[O-])c1)C(O)(c1ccccc1)c1ccccc1 | -58.4% (active) |
| COCCCN1C(=O)c2ccc(C(=O)Nc3ccc(OC)cc3OC)cc2C1=O | 2.76% |

| Compound | max response |
| --- | --- |
| O=C(COc1ccc(-n2cnnn2)cc1)Nc1ccccc1Cl | -51.4% (active) |
| Cc1ccc(S(=O)(=O)N2[C@@H](Cc3ccccc3)CO[C@H]2CC(=O)OCc2ccccc2)cc1 | 4.77% |
| CCOC(=O)C(Sc1ncc(C#N)c(N)n1)C(C)C (centres undefined) | -50.3% (active) |
| COC(=O)[C@]12CCCCC=C1N(Cc1ccc(Cl)cc1Cl)C(=O)[C@H](CC(=O)NCc1cccc3ccccc13)C2 | 20.1% |
| CC(=O)c1ccc(Nc2nc(C(N)c3ccccc3Cl)cs2)cc1 (centres undefined) | 1.57% |
| C[C@@H]1CN([C@H](C)CO)C(=O)CCCn2cc(nn2)CO[C@H]1CN(C)S(C)(=O)=O | 6.16% |
| O=C1c2ccccc2C(=O)N1CCCCCCN1C(=O)c2ccccc2C1=O | 1.45% |
| O=C1CCCC(O)=C1N=Nc1ccc(S(=O)(=O)N2CCOCC2)cc1 | -20.1% |
| CC1(C)Cc2ccccc2-c2[nH]c(=S)[nH]c(=O)c21 | -19.7% |
| O=C(COC(=O)c1ccccc1O)NCc1ccco1 | -51.6% (active) |
| CN1CCN(c2ccc(NC(=O)c3cc(Cl)c4c(c3)OCCO4)cc2)CC1 | 3.06% |
| COc1ccc(C(NC(=O)C2CCN(CCCc3ccccc3)CC2)c2cccs2)cc1 (centres undefined) | -1.92% |
| COC(=O)c1ccc2nc(-c3ccc(OC)c(OC)c3)c(Cc3ccccc3)n2c1 | -1.07% |
| OC(c1ccc(F)cc1)c1ncc(-c2cccc(C(F)(F)F)c2)[nH]1 (centres undefined) | 16.6% |
| CC(=O)N1Cc2cc(C(=O)NCc3cccc(F)c3)nc(-c3cccc(C4=CCCC4)c3)c2[C@H]1CCO | -1.08% |
| CCCc1[nH]nc2c1C(c1ccc(Br)s1)C(C#N)=C(N)O2 (centres undefined) | -24.7% |
| COc1cccc(-c2cnc3c(NC(C)=O)cc(-c4cccc(NC(C)=O)c4)cn23)c1 | -7.23% |
| c1ccc(-c2cc(-c3nnc4sc(-c5ccccn5)nn34)[nH]n2)cc1 | -57.7% (active) |
| O=C(Nc1ccc(F)cc1)C(CCc1ccccc1)N1CCN(CC(=O)N2CCCC2)CC1 (centres undefined) | -9.87% |
| CC(=O)N1c2ccc(S(=O)(=O)N(C)CC(=O)N(C)Cc3ccccc3)cc2CC1C (centres undefined) | -1.34% |
| OC[C@@H]1CN(Cc2ccncc2)C[C@H](n2cnc3c(N4CCN(c5ccccc5)CC4)ncnc32)O1 | 3.53% |
